Molecules are shown by their SMILES. Activity calls are given as the source filed them. How the source made its calls: active means hit-call score of the fitted dose curve at least 0.9, where 1 is the maximum; inactive means score below 0.9.

Read-out in the first assay: Intercellular Adhesion Molecule 1 (ICAM1), ICAM1 (gene 3383)
The assay is described as follows: BSK_BE3C_ICAM1: BioMAP Diversity Plus: BE3C Assay for Intercellular Adhesion Molecule 1 (ICAM1) Biomarker Activity (AID 2284278).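 Further: cell-surface ICAM-1 protein level quantified by ELISA.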 To be noted: primary human bronchial epithelial cells. In short, it runs like this: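 Primary human bronchial epithelial cells in BE3C system, 24 h after chemical dosing; cell-surface ICAM-1 measured by ELISA relative to DMSO. Parallel SRB staining (0.1% SRB after 10% TCA fixation, read at 560 nm) assessed cytotoxicity.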
As for `CCCCOC(=O)COC(=O)c1ccccc1C(=O)OCCCC`, the outcome was inactive.

Consider `OCCCCO`, for which the outcome was inactive.

As for `O=C(Cc1ccccc1)OCCc1ccccc1`, the outcome was inactive.

Read-out in a further assay: Interferon-inducible T-cell alpha chemoattractant (ITAC), CXCL11 (gene 6373)
As to the kind of experiment: BSK_BE3C_ITAC: BioMAP Diversity Plus: BE3C Assay for Interferon-inducible T-cell alpha chemoattractant (ITAC) Biomarker Activity (AID 2284279). As to conditions: primary human bronchial epithelial cells. In short, it runs like this:
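The assay measures I-TAC levels by ELISA in human primary bronchial epithelial cell cultures 24 hours after chemical treatment. Values reflect signal increase over the DMSO baseline.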
Consider `CCCCOC(=O)COC(=O)c1ccccc1C(=O)OCCCC`, for which the result was inactive.

As for `OCCCCO`, the outcome was inactive.

Turning to `O=C(Cc1ccccc1)OCCc1ccccc1`, the outcome was inactive.

Read-out in another assay: Interleukin-8 (IL8), CXCL8 (gene 3576)
The assay is described as follows: BSK_BE3C_IL8: BioMAP Diversity Plus: BE3C Assay for Interleukin-8 (IL8) Biomarker Activity (AID 2284280). As to conditions: primary human bronchial epithelial cells. The method, boiled down: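 Primary human bronchial epithelial cells (BE3C system) exposed 24 h; IL-8 measured by ELISA and fitted in positive direction versus DMSO. Overt cytotoxicity assessed by SRB total-protein staining in parallel cultures.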
Consider `CCCCOC(=O)COC(=O)c1ccccc1C(=O)OCCCC`, for which the outcome was inactive.

Turning to `OCCCCO`, the outcome was inactive.

As for `O=C(Cc1ccccc1)OCCc1ccccc1`, the result was inactive.

Read-out in another assay: Epidermal growth factor receptor (EGFR), EGFR (gene 1956)
The assay is described as follows: BSK_BE3C_EGFR: BioMAP Diversity Plus: BE3C Assay for Epidermal growth factor receptor (EGFR) Biomarker Activity (AID 2284281). To be noted: primary human bronchial epithelial cells. In short, it runs like this: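 Human primary bronchial epithelial cells (BE3C system) dosed with chemicals; EGFR measured by ELISA at 24 h, fitted in the positive direction relative to DMSO. Cytotoxicity tracked in parallel cultures by SRB total-protein staining.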
With `CCCCOC(=O)COC(=O)c1ccccc1C(=O)OCCCC`, the outcome was inactive.

Turning to `OCCCCO`, the result was inactive.

Turning to `O=C(Cc1ccccc1)OCCc1ccccc1`, the outcome was inactive.

Read-out in another assay: KRT18 (gene 3875)
As to the kind of experiment: BSK_BE3C_Keratin818: BioMAP Diversity Plus: BE3C Assay for Keratin 818 Biomarker Activity (AID 2284282). To be noted: primary human bronchial epithelial cells. In short, it runs like this: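 Primary human bronchial epithelial cells treated 24 h; Keratin 8/18 quantified by ELISA, fit relative to DMSO. Cytotoxicity tracked in parallel cultures by sulforhodamine B total-protein staining.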
On to `CCCCOC(=O)COC(=O)c1ccccc1C(=O)OCCCC`, for which the outcome was inactive.

For the compound `OCCCCO`, the outcome was inactive.

In the case of `O=C(Cc1ccccc1)OCCc1ccccc1`, the outcome was inactive.

Read-out in another assay: Matrix Metallopeptidase 9 (MMP9), MMP9 (gene 4318)
The assay is described as follows: BSK_BE3C_MMP9: BioMAP Diversity Plus: BE3C Assay for Matrix Metallopeptidase 9 (MMP9) Biomarker Activity (AID 2284283). As to conditions: primary human bronchial epithelial cells. The method, boiled down: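 MMP9 is measured by ELISA after a 24 h compound exposure of primary human bronchial epithelial cultures. Parallel SRB staining gives overt cytotoxicity. Values fitted in the positive direction against DMSO.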
In the case of `CCCCOC(=O)COC(=O)c1ccccc1C(=O)OCCCC`, the result was inactive.

For the compound `OCCCCO`, the result was inactive.

On to `O=C(Cc1ccccc1)OCCc1ccccc1`, for which the result was inactive.

Read-out in another assay: Plasminogen activator inhibitor-1 (PAI1), SERPINE1 (gene 5054)
The assay is described as follows: BSK_CASM3C_PAI1: BioMAP Diversity Plus: CASM3C Assay for Plasminogen activator inhibitor-1 (PAI1) Biomarker Activity (AID 2284284).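 Further: PAI-1 protein level measured by ELISA 24 h after dosing.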 To be noted: primary human coronary artery smooth muscle cells.
As to `CCCCOC(=O)COC(=O)c1ccccc1C(=O)OCCCC`, the result was inactive.

For the compound `OCCCCO`, the result was inactive.

For `O=C(Cc1ccccc1)OCCc1ccccc1`, the outcome was inactive.

Read-out in a further assay: Monocyte Chemoattractant Protein-1 (MCP1), CCL2 (gene 6347)
As to the kind of experiment: BSK_hDFCGF_MCP1: BioMAP Diversity Plus: hDFCGF Assay for Monocyte Chemoattractant Protein-1 (MCP1) Biomarker Activity (AID 2284285). To be noted: primary human foreskin fibroblasts. In short, it runs like this:
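Human foreskin fibroblasts (hDFCGF system) were exposed to compound and secreted MCP-1 was measured by ELISA after 24 hours. Activity was fitted relative to DMSO. Cytotoxicity was checked by SRB total-protein staining in parallel cultures.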
Turning to `CCCCOC(=O)COC(=O)c1ccccc1C(=O)OCCCC`, the result was inactive.

In the case of `OCCCCO`, the result was inactive.

For the compound `O=C(Cc1ccccc1)OCCc1ccccc1`, the outcome was inactive.

Read-out in a further assay: Intercellular Adhesion Molecule 1 (ICAM1), ICAM1 (gene 3383)
The assay is described as follows: BSK_hDFCGF_ICAM1: BioMAP Diversity Plus: hDFCGF Assay for Intercellular Adhesion Molecule 1 (ICAM1) Biomarker Activity (AID 2284287). To be noted: primary human foreskin fibroblasts. The method, boiled down:
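Primary human foreskin fibroblasts (hDFCGF system) dosed with chemical; ICAM-1 quantified by ELISA at 24 h relative to DMSO. Parallel SRB total-protein staining to assess overt cytotoxicity.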
`CCCCOC(=O)COC(=O)c1ccccc1C(=O)OCCCC`: the result was inactive.

As to `OCCCCO`, the result was inactive.

For `O=C(Cc1ccccc1)OCCc1ccccc1`, the outcome was inactive.

Read-out in the next assay: TIMP metallopeptidase inhibitor 2 (TIMP2), TIMP2 (gene 7077)
The assay is described as follows: BSK_hDFCGF_TIMP2: BioMAP Diversity Plus: hDFCGF Assay for TIMP metallopeptidase inhibitor 2 (TIMP2) Biomarker Activity (AID 2284289). To be noted: primary human foreskin fibroblasts. In short, it runs like this: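 Primary human foreskin fibroblasts in the hDFCGF system, dosed for 24 h; TIMP-2 level measured by ELISA, fitted in the positive direction against DMSO; cytotoxicity checked in parallel by sulforhodamine B total protein staining.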
`CCCCOC(=O)COC(=O)c1ccccc1C(=O)OCCCC`: the outcome was inactive.

On to `OCCCCO`, for which the outcome was inactive.

As to `O=C(Cc1ccccc1)OCCc1ccccc1`, the outcome was inactive.

Read-out in a further assay: Thrombomodulin, THBD (gene 7056)
As to the kind of experiment: BSK_LPS_Thrombomodulin: BioMAP Diversity Plus: LPS Assay for Thrombomodulin Biomarker Activity (AID 2284296).
Conditions: not given
In short, it runs like this: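 Human umbilical vein endothelial cells co-cultured with PBMC and stimulated with LPS; cell-surface thrombomodulin measured by ELISA 24 hours after compound. Gain or loss versus DMSO; cytotoxicity checked by SRB staining in parallel cultures.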
With `CCCCOC(=O)COC(=O)c1ccccc1C(=O)OCCCC`, the outcome is “inactive [primary human HUVEC with PBMC]”.

For `OCCCCO`, the outcome was inactive.

Consider `O=C(Cc1ccccc1)OCCc1ccccc1`, for which the result was inactive.

The values are drawn from PubChem BioAssay (EPA / NIEHS).
